EPAC1 ag: qHTS for Agonist of cAMP-regulated guanine nucleotide exchange factor 3 (EPAC1): primary screen; Potency, µM (doses to about 154 µM), inactives show at the highest dose activation, usual class: activators; EPAC1 agonist qHTS, biochemical assay; response scale: 100% = response to 6.5 mM cAMP; AID 720707, 2013; 360,000 compounds, 0.073% hits; also: nearly all actives have a fitted effect of over 60% in size
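Read-out is the fluorescence drop as BODIPY-GDP leaves Rap1B (480 nm excitation, 540 nm emission), recorded every 5 minutes over 30 minutes. Reactions held 100 nM EPAC1, 250 nM Rap1B–BODIPY-GDP and 50 uM GDP, with 6.5 mM cAMP setting full activation.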
EPAC1 antag: qHTS for Antagonist of cAMP-regulated guanine nucleotide exchange factor 3 (EPAC1): primary screen | AID 720709, 2013 | Rap guanine nucleotide exchange factor 3 (Homo sapiens), O95398 | Potency, µM (series often up to 115 µM), without a hit: top-dose activity change, negative = inhibition, usual class: inhibitors | 360,000 compounds, 0.14% hits | EPAC1 GEF assay, Rap1b-BODIPY-GDP exchange fluorescence;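 also: plate controls were vehicle for no effect and positive control for full effect; nearly all actives have a fitted effect of over 50% in size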
EPAC2 antagonist: qHTS for Antagonist of cAMP-regulated guanine nucleotide exchange factor 2 (EPAC2): primary screen; EPAC2 GEF exchange of Rap1B-BODIPY-GDP, fluorescence; Potency, µM (titrated, usually from 114 µM), for the others: at the top dose activity, negative = inhibition, most hits filed as inhibitors; 360,000 compounds, 0.18% hits; also: % is scaled to controls: 0 for no effect and ±100 for the full control effect; nearly all actives have a fitted effect of over 45% in size
EPAC2 ag: qHTS for Agonist of cAMP-regulated guanine nucleotide exchange factor 4 (EPAC2): primary screen; Potency, µM (top dose mostly 154 µM), for inactives: at the top dose activation, usual class: activators; EPAC2 activation, biochemical qHTS; response scale: 100% = 6.5 mM cAMP response; Rap guanine nucleotide exchange factor 4 (Homo sapiens), Q8WZA2; 360,000 compounds, 0.079% hits; also: nearly all actives have a fitted effect of over 50% in size
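Compounds were added across a concentration range to EPAC2 (100 nM), RAP1B-BODIPY-GDP (250 nM) and GDP (50 uM). After 5 min at room temperature, fluorescence was recorded at 5-min intervals for 30 min.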
* marks the source's active call; other numbers are inactive results; i = inactive; ? = inconclusive. An excerpt weighted towards active compounds, which were near 0.38% of everything screened. Calls follow the shape of the dose curve; as a rule, active = well fitted curve in the direction sought with a large enough effect; inconclusive = small, poorly fitted or top-dose-only effect, or another doubt; inactive = no such curve, though single readings can be large; an effect the other way counts as inactive or inconclusive. Potency is read from the fitted curve at half-maximal effect.

SMILES	EPAC1 ag	EPAC1 antag	EPAC2 antagonist	EPAC2 ag
Cn1c(=O)c(C#N)c(-c2ccc(F)cc2)c2cc(C(=O)c3cc(Cl)cc(Cl)c3O)cnc21	-2%	?	50µM*	-3%
O=C1NC(=O)/C(=C/c2cccc3ccccc23)S1	-8%	?	?	-7%
COc1ccc(/C=C2\SC(=S)N(CCC(=O)N3CCCCC3)C2=O)cc1	3%	-12%	-4%	-4%
Cc1ccc(/C=N/NC(=O)c2nnn(-c3nonc3N)c2-c2ccc3c(c2)OCO3)s1	11%	16%	1%	12%
O=C(O)c1ccccc1NS(=O)(=O)c1ccc(NNC(=S)Nc2ccc(OC(F)F)cc2)c([N+](=O)[O-])c1	-10%	?	?	-10%
COc1ccc(CCn2c(=N)c(S(=O)(=O)c3ccc(C)cc3)cc3c(=O)n4ccccc4nc32)cc1	-17%	105%	89µM*	-7%
Cc1noc(/C=C/c2ccc(-c3ccccc3Cl)o2)c1[N+](=O)[O-]	-2%	4%	217%	100µM*
CC1=CC(C)(C(Cl)(Cl)Cl)C(C)=CC1=NO (stereo not drawn)	-5%	-13%	?	16%
CNc1ccc(Cl)cc1S(=O)(=O)c1ccccc1[N+](=O)[O-]	-4%	-16%	63µM*	6%
COCC(=O)Oc1c(Sc2ccccc2[N+](=O)[O-])c(C)nn1C(C)(C)C	-4%	-4%	56µM*	-10%
COC(=O)c1sc(-c2ccc(C(C)(C)C)cc2)cc1NC(=O)c1ccccc1C(=O)O	-25%	56µM*	-9%	-4%
CC1Sc2ccc(C(=O)OCc3ccccc3Cl)cc2NC1=O (stereo not drawn)	50µM*	0%	3%	0%
Cc1noc(C)c1COC(=O)c1csc2c1CCC(C)C2 (stereo not drawn)	9%	2%	6%	12%
CC(=O)c1ccc(NC(=O)CSc2nnc(-c3ccco3)c(-c3ccco3)n2)cc1	2%	50µM*	8%	5%
COc1cc(C)ccc1S(=O)(=O)NC(=O)C1(C)CCN1C(=O)c1ccc(C(F)(F)F)nc1C (stereo not drawn)	7%	15%	9%	5%
Cc1cc2ccccn2c1C(=O)c1ccc(Cl)c([N+](=O)[O-])c1	4%	-10%	11µM*	3%
CCOC(=O)C(C)Sc1ncnc2c1nnn2-c1ccc(F)cc1 (stereo not drawn)	-6%	-15%	20µM*	-2%
COCCN(Cc1ccc(OC)cc1)c1c(C)nc2ccc(C(=O)Nc3ccc(NC(C)=O)cc3)cn12	6%	-5%	-11%	0%
O=S(=O)(Nc1c(S(=O)(=O)c2ccccc2)c2nc3ccccc3nc2n1C1CCCCC1)c1ccccc1	4%	40µM*	?	-3%
O=C(c1ccco1)N1N=C(c2cccs2)CC1c1ccco1 (stereo not drawn)	3%	-2%	3%	4%
COc1ccc(CN2CCN(c3nc4ccccc4s3)CC2)cc1	7%	-30%	-8%	10%
COc1ccc(CNC(=O)C[C@H]2C[C@H](C(=O)N3CCCCC3)[C@@]3(CCc4ccccc4)c4[nH]c5ccc(Cl)cc5c4CCN3C2=O)cc1OC	-10%	-14%	2%	2%
CCN1/C(=C/C=C/c2oc3ccc(-c4ccccc4)cc3[n+]2CC)Oc2ccc(-c3ccccc3)cc21	40µM*	303%	i	63µM*
CCC(Oc1ccccc1)C(=O)Nc1ccccc1N1CCCC1 (stereo not drawn)	9%	-25%	50µM*	13%
O=C(N/N=C\c1c(O)ccc2ccccc12)c1ccc(S(=O)(=O)N2CCCCC2)cc1	1%	-22%	28%	100µM*
SMILES	EPAC1 ag	EPAC1 antag	EPAC2 antagonist	EPAC2 ag
COc1cc(C2c3cc4c(cc3CC3COC(=O)N32)OCO4)cc(OC)c1OC (stereo not drawn)	-5%	-2%	12%	0%
CCCCCCCCCCCCCCCCCCNc1ccn(C2OC(COP(=O)(O)OCC3OC(n4cc(F)c(=O)[nH]c4=O)CC3O)C(O)C2O)c(=O)n1 (stereo not drawn)	-35%	22µM*	4%	9%
CCN(CC)C(=O)[C@H]1C[C@H](CC(=O)NCCCOC)C(=O)N2CCc3c([nH]c4cc(CCC(=O)N(C)C)ccc34)[C@]12C	-7%	8%	1%	4%
Cc1ccc(C(=O)NCC2CCCN2S(=O)(=O)c2ccc(C)cc2)cc1 (stereo not drawn)	6%	-4%	-14%	4%
COc1ccc(/C=N/NC(=O)c2[nH]c3ccc(Br)cc3c2-c2ccccc2)cc1	6%	-8%	3%	4%
CN(CC(=O)Nc1ccc(Cl)c(C(F)(F)F)c1)C(=O)C1CC(=O)N(c2ccc3c(c2)OCCO3)C1 (stereo not drawn)	2%	-15%	4%	7%
COc1ccc(C(=O)/C=C/c2ccc(N(C)C)cc2)c(OC)c1	100µM*	17%	57%	-26%
CCCN1C(=O)/C(=C/C=C2\N(CC)c3ccccc3C2(C)C)SC1=S	22%	17%	21%	-12%
COc1ccc(CCC(=O)Nc2cc(S(=O)(=O)N3CCCCC3)ccc2N(C)C)cc1	2%	-9%	9%	2%
CS(=O)(=O)N1N=C(c2ccco2)CC1c1ccc(Cl)cc1Cl (stereo not drawn)	4%	-5%	10µM*	6%
Cc1ccc2c(c1)c1c3n2CCN(C(=O)CCl)C3CCC1 (stereo not drawn)	4%	-24%	-22%	2%
O=C(N/N=C/c1ccccc1Cl)c1[nH]c2ccc(Br)cc2c1-c1ccccc1	112µM*	254%	-34%	-138%
Cc1nn(-c2ccccc2)c(Cl)c1/C=C1\SC(=S)N(CCCCCC(=O)O)C1=O	12%	-9%	40µM*	6%
Cc1cccc(NC(=O)CN2C(=O)N/C(=C\c3ccccc3OCc3ccc(C(=O)O)cc3)C2=O)c1	2%	28µM*	-20%	-1%
Clc1ccc(-c2cc3ccccc3nc2N2CCOCC2)cc1	9%	-28%	56µM*	7%
CC1(Cc2ccccc2OC(F)(F)F)C(=O)Nc2ccc(OC(F)(F)F)cc21 (stereo not drawn)	-28%	?	?	-10%
COc1ccc(/C=C2\SC(=O)N(CCC(=O)Nc3ccc(S(=O)(=O)Nc4nccs4)cc3)C2=O)cc1	0%	-24%	15%	-4%
Cn1cc(S(=O)(=O)N2CCNCC2)cc1C(N)=O	9%	15%	2%	-6%
CCOc1cc(/C=N/NC(=O)c2ccc(-c3csc(Nc4ccc(C)cc4)n3)cc2)ccc1OCC(=O)O	?	40µM*	-22%	19%
O=S(=O)(Nc1nc(-c2sccc2Cl)cs1)c1cc(Cl)ccc1Cl	-12%	79µM*	50µM*	-24%
